SW480 rereplic – induces DNA re-replication in SW480 colon adenocarcinoma cells. AID 624297. SW480 DNA re-replication, Hoechst DNA content imaging, 48 h. Potency, µM (titrated, usually from 46.1 µM), for the others: at the highest dose re-replication activation, usual class: activators. actives 1.8% (n = 340,000); further: potency means the concentration at half of the fitted maximal effect; % of control where 0% means no effect; nearly all actives have a fitted effect of over 55% in size
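First, 250 cells per well were seeded. Next, compound or vehicle (23 nL) was pinned in, plates sat 48 hr at 37 C. Finally Hoechst was added for 40 min before fluorescence scanning.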
IL1B secr inh – blocks inflammasome-driven IL-1 beta release. THP-1 LPS/ATP IL-1B secretion, AlphaLISA, 16 h; hits give low values. activity change, % at 57.5 µM. actives 4.7% (n = 360,000); in the data active means activity change below about -50%; inconclusive means mostly about -30% to -49%; further: on the % scale 0 is the no-effect control and ±100 the full control effect
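THP-1 cells pretreated 1 hr with compounds (up to 57.5 uM final), then stimulated with LPS (250 ng/mL final) plus ATP (1.25 mM final); secreted IL-1B measured by AlphaLISA after 16 hr, decreased signal indicating inhibition.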
MCF10A rereplic – DNA re-replication induction in MCF 10a cells; MCF 10A DNA re-replication, Hoechst nuclear intensity, 48 h; actives 2.9% (n = 350,000); Potency, µM (series often up to 46.1 µM), for the others: at the highest dose activity, positive = re-replication, hits mostly activators; AID 624296; further: potency means the concentration at half of the fitted maximal effect; % of control where 0% means no effect; nearly all actives have a fitted effect of over 50% in size
RORgamma inh – inhibitors of mouse ROR gamma transcriptional activity. actives 5.4% (n = 310,000). Drosophila S2 Gal4-RORgamma UAS-luciferase reporter, 20 h. AID 2551. Potency, µM (highest dose often 53.6 µM), without a hit: top-dose activity change, negative = inhibition, usual class: inhibitors. P51450; further: potency means the concentration at half of the fitted maximal effect; on the % scale 0 is the no-effect control and ±100 the full control effect; nearly all actives have a fitted effect of over 60% in size
Target sequence (P51450 whole entry, looked up, the tested form may be a part): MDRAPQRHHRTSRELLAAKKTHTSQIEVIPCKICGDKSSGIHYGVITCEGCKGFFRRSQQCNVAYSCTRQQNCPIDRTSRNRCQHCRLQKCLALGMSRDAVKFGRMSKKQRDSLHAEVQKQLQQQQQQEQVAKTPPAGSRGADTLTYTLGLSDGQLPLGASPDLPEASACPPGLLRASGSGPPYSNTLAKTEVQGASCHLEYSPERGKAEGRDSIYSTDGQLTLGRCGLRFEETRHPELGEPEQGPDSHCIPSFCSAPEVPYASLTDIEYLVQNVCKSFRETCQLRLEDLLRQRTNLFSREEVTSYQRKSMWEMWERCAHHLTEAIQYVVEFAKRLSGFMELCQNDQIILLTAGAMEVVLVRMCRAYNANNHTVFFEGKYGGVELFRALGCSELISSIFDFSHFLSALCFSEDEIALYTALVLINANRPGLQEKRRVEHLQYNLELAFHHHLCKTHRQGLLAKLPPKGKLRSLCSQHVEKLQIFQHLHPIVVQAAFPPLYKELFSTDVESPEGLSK
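A Gal4/UAS one-hybrid system in insect cells: metallothionein-promoter Gal4–ROR gamma fusion plus Photinus luciferase reporter. Copper sulfate 700 uM final, 20 hr ambient incubation, luminescent detection after 10 min with reagent.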
VP16 counter – Gal4-VP16 reporter inhibition counter-screen. Drosophila S2 Gal4-VP16 UAS-luciferase, luminescence, 20 h. Potency, µM (highest dose often 53.6 µM), without a hit: at the top dose activity, negative = inhibition, hits mostly inhibitors. actives 3.5% (n = 310,000). AID 2546;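 further: Gal4-VP16 expression switched on by copper sulfate through the metallothionein promoter; potency means the concentration at half of the fitted maximal effect; on the % scale 0 is the no-effect control and ±100 the full control effect; nearly all actives have a fitted effect of over 50% in size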
The depositor's hits bear a star; ? = inconclusive; nt = no result given; [ ] = remark or other dose. In the library only some 11% were active in any assay of this set; here they are far more common. Unless noted, the call rests on the fitted dose curve; in most records, active means well fitted curve in the direction sought with a large enough effect; inconclusive means small, poorly fitted or top-dose-only effect, or another doubt; inactive means no such curve, though single readings can be large; an effect the other way counts as inactive or inconclusive.

SMILES | SW480 rereplic | IL1B secr inh | MCF10A rereplic | RORgamma inh | VP16 counter
CC(CC(=O)c1cccs1)CC(=O)c1cccs1 | 16µM* | -7 | 18µM* | 4% | -2%
Cc1ccc(NC(=O)/C=C/c2cccc(C(F)(F)F)c2)cc1 | -2% | -23 | -2% | ? | 0%
Cn1c(CCN2CCN(c3ccccn3)CC2)nc2cc(NS(=O)(=O)c3ccccc3)ccc21 | ? | -4 | 23µM* | 22% | -2%
Cc1cc2n(n1)SC(Nc1ccccc1)N2 (configuration not stated) | -3%[9.22 µM] | -9 | -3% | 3.2µM* | 4.5µM*
COc1ccc(C(=O)Nc2cc(C)on2)c(OC)c1 | ? | -15 | -2% | -32% | -17%
O=C(Cc1csc(-c2ccc(F)cc2)n1)Nc1cccc(S(=O)(=O)NC2=NCCC2)c1 | 17% | 6 | -3% | nt | nt
COc1ccc(-c2noc(C)c2-c2ccc3ccccc3n2)c(O)c1 | 4.6µM* | -10 | ? | 25% | -1%
CCC(=O)c1cn(CC(=O)Nc2ccc(F)cc2)c2ccccc12 | nt | 10 | nt | nt | nt
COc1ccc(C(C)=O)c(Oc2cc(NN3CCCCC3)c([N+](=O)[O-])cc2[N+](=O)[O-])c1 | ? | 0 | ? | -6% | 8%
O=C(Nc1ccccc1C(=O)NCCCN1CCOCC1)c1ccc(Cl)cc1 | 6% | 0 | -1% | 10% | 1%
CCOC(=O)C(=CN=C(N)Nc1nc2ccccc2o1)C(=O)OCC | 8% | 0 | -12% | 7.1µM* | ?
CCOC(=O)C1=C(c2ccccc2)c2cc(OC)ccc2OC1C(=O)OCC (configuration not stated) | nt | nt | nt | -16% | -4%
CC(/C=C/c1ccccc1)=N\NC(=O)CCc1ccccc1 | 5% | 0 | -9% | -44% | -9%
COc1cccc2sc(NNC(=O)C3COc4ccccc4O3)nc12 (configuration not stated) | -1% | 46 | -1% | 3.5µM* | 10%
Cc1ccc(NC2Nc3cc(C)nn3S2)c(C)c1 (configuration not stated) | 5% | 43 | 0% | 3.5µM* | ?
COc1cc(C2c3c(c(C)c(C)oc3=O)Oc3c(C)c(C)oc(=O)c32)ccc1OS(=O)(=O)c1ccc(C)cc1 | 7% | -5 | 29% | nt | nt
O=C(Cc1csc(-c2ccc(Cl)cc2)n1)Nc1cccc(S(=O)(=O)NC2=NCCC2)c1 | -22% | -52* | 16% | nt | nt
Cc1nn(Cc2ccc(Cl)cc2)c(C)c1NC(=O)C(c1ccccc1)c1ccccc1 | 3% | ? | ? | 11µM* | -1%
Cc1ccc(SC(=O)c2c([N+](=O)[O-])c(C)nn2C)cc1 | -4% | -65* | ? | 4µM* | 3.5µM*
Cc1nonc1NC(=O)CSc1nc(C2CCCCC2)nc2ccccc12 | 8.2µM* | -74* | ? | ? | ?
CC1(C)Oc2cc3c(cc2O1)OC(C)(C)O3 | nt | nt | nt | 0%[10 µM] | 0%[10 µM]
C=CCNC(=S)Nc1ccc2nsnc2c1 | 0% | 5 | 17% | -32% | 6%
S=c1[nH]c(-c2ccccc2)cs1 | -6% | -3 | -4% | 7.1µM* | ?
CCCCN1CCC2C=CCC(C(=O)O)C2C1=O (configuration not stated) | nt | nt | nt | ? | -3%
CCC(C)COC(=O)C(C#N)c1nc2ccccc2nc1N1CCCCC1 (configuration not stated) | 3% | -28 | -186%[0.0737 µM] | 5µM* | 3%
SMILES | SW480 rereplic | IL1B secr inh | MCF10A rereplic | RORgamma inh | VP16 counter
CC(=O)Nc1ccc(S(=O)(=O)NCCc2cc3ccc(C)c(C)c3[nH]c2=O)cc1 | -5% | -3 | 1% | 15% | -7%
CCOC(=O)C1=CCN(S(=O)(=O)c2cccc(Cl)c2)C1c1ccc(F)cc1 (configuration not stated) | nt | -20 | nt | nt | nt
S=c1[nH]c2ccccc2s1 | nt | nt | nt | 7.9µM* | 10µM*
Nc1nc2c(ncn2[C@@H]2O[C@H](CNC(=O)[C@H](N)Cc3ccccc3)[C@@H](O)[C@H]2O)c(=O)[nH]1 | nt | 0 | nt | nt | nt
C=C1CCC[C@]2(C)C[C@H]3OC(=O)C(CN4CCOCC4)[C@H]3C[C@@H]12 (some centres not stated) | ? | -74* | -8% | 18% | 2%
Cc1cc(C)cc(OCC(=O)N(Cc2ccc(N(C)C)cc2)C2CCS(=O)(=O)C2)c1 (configuration not stated) | -12% | -17 | 2% | 37% | -3%
CC(C)c1ccc(N2C(=O)CC(Sc3ncn[nH]3)C2=O)cc1 (configuration not stated) | ? | -23 | ? | ? | ?
Cc1ccc(-n2c(C)n[nH]c2=S)cc1 | 4% | 15 | 1% | 11µM* | ?
Cc1cc(Nc2ccc(C)c(Cl)c2)nc(N2CCOCC2)n1 | ? | -51* | ? | 30% | -10%
Clc1cccc(-c2ccc(/C=N/n3cnnc3)o2)c1 | 0% | -54* | -6% | 34% | 2%
COc1ccc(N2CCN(C(=S)Nc3cc(C)ccc3C)CC2)cc1 | 5% | 4 | -1% | 2µM* | -18%
CC(NC(=S)Nc1ccccc1OC(F)F)C(C)(C)C (configuration not stated) | -9% | 5 | -3% | ? | ?
O=S(=O)(NCc1ccccn1)c1ccccc1 | -10% | 0 | -2% | -32% | -2%
COc1ccc(-c2nc3ccccc3c(=O)n2NC(=S)N(C)C)cc1 | 1% | -9 | -1% | 30% | 1%

From PubChem BioAssay
